# Inconclusive results are not listed. Where a call stands in place of a potency, no number is given. Active and inactive are the calls of the source. The call rests on the fitted dose curve; in most records, active means well fitted curve in the direction sought with a large enough effect; inconclusive means small, poorly fitted or top-dose-only effect, or another doubt; inactive means no such curve, though single readings can be large; an effect the other way counts as inactive or inconclusive.
# Assays:
# [1] = Cellular Toxicity (caspase-3) H-4-II-E (AID 663);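 further: cells exposed to compound for 16 hr before readout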
# Procedure, shortened: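 Rat hepatoma H-4-II-E cells (1500/well) plated 5 hr, then exposed to compound titrations for 16 hr at 37 °C. Caspase-Glo 3/7 luminescence read after 20 min at RT; data normalized to DMSO and 100 uM tamoxifen, AC50 from Hill fits.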
# [2] = Cellular Toxicity (caspase-3) Hek293 (AID 664); details: HEK293 caspase-3 activation; caspase-3 activation: at 92.2 µM (top of the series), DMSO = 0%, 100 µM tamoxifen = 100%;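 further: cells exposed to compound for 16 h at 37 °C before readout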
# Procedure, shortened: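 Cells plated, 5 hr at 37 °C; compounds added; 16 hr at 37 °C; Caspase-Glo 3/7 reagent, 20 min RT; luminescence read. Activation expressed relative to DMSO and 100 uM tamoxifen, AC50 by Hill model.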
# [3] = Cellular Toxicity (caspase-3) N2a (AID 665);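 further: compound exposure lasted 16 h at 37 °C before readout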
# Procedure, shortened: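 N2a cells, 1500/well, 5 h settle at 37 °C; cpd 16 h, 37 °C; Caspase-Glo 3/7, 1 h RT; luminescence. Norm: DMSO = 0, 10 uM staurosporine = 100%. AC50, Hill fit.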
# [4] = Cellular Toxicity (caspase-3) NIH 3T3 (AID 666)
# Procedure, shortened: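 Luminescence from aminoluciferin released by caspase-3/7 cleavage of a peptide substrate served as read-out. Mouse fibroblast NIH 3T3 cells were exposed to compounds over a concentration range for 16 hours, and AC50 values came from standard Hill modelling.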
# [5] = Cellular Toxicity (caspase-3) Renal Proximal Tubule (AID 667);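 further: cells exposed to compound for 16 hours at 37 °C before detection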
# Procedure, shortened: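 Caspase-Glo 3/7 read-out, rat primary kidney proximal tubule cells. Compound exposure 16 h, 37 °C; detection after 1 h at RT. Activity scaled to DMSO and 10 uM staurosporine.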
# [6] = target: Guanine nucleotide-binding protein G(i) subunit alpha-1 (Homo sapiens) (UniProt P63096); assay: qHTS Assay for Inhibitors of RGS12 GoLoco Motif Activity (Green Fluorophore) (AID 879);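 further: negative values mean loss of peptide binding seen as reduced polarization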
# Sequence of Guanine nucleotide-binding protein G(i) subunit alpha-1 (Homo sapiens) (P63096 whole entry, looked up): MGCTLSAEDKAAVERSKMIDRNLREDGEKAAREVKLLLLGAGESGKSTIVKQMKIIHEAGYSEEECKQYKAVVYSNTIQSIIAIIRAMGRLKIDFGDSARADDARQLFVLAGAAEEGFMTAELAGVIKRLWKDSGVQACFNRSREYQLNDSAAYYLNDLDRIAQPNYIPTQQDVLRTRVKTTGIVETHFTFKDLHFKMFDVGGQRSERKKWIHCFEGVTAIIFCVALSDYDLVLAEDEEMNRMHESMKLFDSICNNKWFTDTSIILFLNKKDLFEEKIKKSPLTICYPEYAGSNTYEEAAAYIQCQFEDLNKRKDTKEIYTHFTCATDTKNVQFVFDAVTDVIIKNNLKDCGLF
# Procedure, shortened: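 Fluorescence polarization assay: 50 nM Gαi1 with 10 nM FITC-labeled RGS12 GoLoco peptide in 10 mM Tris pH 7.5, 150 mM NaCl, 0.1 mM GDP, 0.05% NP40, 10 min at room temperature with compound.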
# [7] = target: Cytochrome P450 3A4 (Homo sapiens) (UniProt P08684); assay: qHTS Assay for Inhibitors and Substrates of Cytochrome P450 3A4 (AID 884); further: nearly all actives have a fitted effect of over 50% in size
# Sequence of Cytochrome P450 3A4 (Homo sapiens) (P08684 whole entry, looked up): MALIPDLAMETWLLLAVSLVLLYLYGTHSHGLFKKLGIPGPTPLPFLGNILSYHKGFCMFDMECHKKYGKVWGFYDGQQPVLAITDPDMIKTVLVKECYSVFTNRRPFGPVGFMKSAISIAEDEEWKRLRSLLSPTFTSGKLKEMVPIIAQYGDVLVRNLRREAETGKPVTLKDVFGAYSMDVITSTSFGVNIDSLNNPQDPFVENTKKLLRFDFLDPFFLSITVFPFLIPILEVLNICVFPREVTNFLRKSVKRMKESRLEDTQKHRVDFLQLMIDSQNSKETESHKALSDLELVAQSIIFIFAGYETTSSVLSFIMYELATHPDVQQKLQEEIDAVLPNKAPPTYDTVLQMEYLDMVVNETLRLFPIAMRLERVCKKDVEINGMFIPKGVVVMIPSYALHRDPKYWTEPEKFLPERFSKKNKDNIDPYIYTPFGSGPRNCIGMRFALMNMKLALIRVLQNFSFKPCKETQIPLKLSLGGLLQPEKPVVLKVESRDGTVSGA
# Procedure, shortened: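 20 nM human CYP3A4 with 25 uM Luciferin-PPXE (at KM) in 200 mM KPO4, preincubated 10 min with compound; NADPH regeneration started a 60 min RT reaction. Luciferin detected by luminescence, normalized to 57 uM ketoconazole as full inhibition.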
# [8] = target: Cytochrome P450 2D6 (Homo sapiens) (UniProt P10635); assay: qHTS Assay for Inhibitors and Substrates of Cytochrome P450 2D6 (AID 891); further: nearly all actives have a fitted effect of over 60% in size; further: potency means the concentration at half of the fitted maximal effect
# Sequence of Cytochrome P450 2D6 (Homo sapiens) (P10635 whole entry, looked up): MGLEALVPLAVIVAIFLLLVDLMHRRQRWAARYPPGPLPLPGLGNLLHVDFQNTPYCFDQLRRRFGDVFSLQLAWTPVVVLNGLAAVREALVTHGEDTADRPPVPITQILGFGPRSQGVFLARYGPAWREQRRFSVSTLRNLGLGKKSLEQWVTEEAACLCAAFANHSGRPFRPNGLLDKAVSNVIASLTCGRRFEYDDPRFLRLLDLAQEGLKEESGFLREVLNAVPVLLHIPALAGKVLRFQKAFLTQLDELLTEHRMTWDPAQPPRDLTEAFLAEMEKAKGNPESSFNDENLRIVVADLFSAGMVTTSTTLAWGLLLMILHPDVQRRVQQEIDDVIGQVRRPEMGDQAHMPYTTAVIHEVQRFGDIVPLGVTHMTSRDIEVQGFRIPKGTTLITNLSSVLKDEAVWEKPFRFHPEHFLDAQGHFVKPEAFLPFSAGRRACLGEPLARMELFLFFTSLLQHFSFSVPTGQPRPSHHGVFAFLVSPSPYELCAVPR
# Procedure, shortened: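 Human CYP2D6 (5 nM) with 30 uM Luciferin-ME EGE (at Km) in 100 mM KPO4, compound preincubated 10 min, then NADPH regeneration system for 60 min at room temperature. Luciferin read by luminescence; normalized to 1.43 uM quinidine.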
# [9] = target: Cytochrome P450 3A4 (Homo sapiens) (UniProt P08684); assay: qHTS Assay for Activators of Cytochrome P450 3A4 (AID 885); further: nearly all actives have a fitted effect of over 65% in size
# Procedure, shortened: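 20nM CYP3A4 + 25uM Luciferin-PPXE (=KM), 200mM KPO4; cpd 10 min RT; NADPH regen, 60 min RT; stop w/ detection buffer, 20 min; luminescence. Normalized to 57 uM ketoconazole.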
# [10] = target: Cytochrome P450 2C9 (Homo sapiens) (UniProt P11712); assay: qHTS Assay for Inhibitors and Substrates of Cytochrome P450 2C9 (AID 883); further: nearly all actives have a fitted effect of over 60% in size
# Sequence of Cytochrome P450 2C9 (Homo sapiens) (P11712 whole entry, looked up): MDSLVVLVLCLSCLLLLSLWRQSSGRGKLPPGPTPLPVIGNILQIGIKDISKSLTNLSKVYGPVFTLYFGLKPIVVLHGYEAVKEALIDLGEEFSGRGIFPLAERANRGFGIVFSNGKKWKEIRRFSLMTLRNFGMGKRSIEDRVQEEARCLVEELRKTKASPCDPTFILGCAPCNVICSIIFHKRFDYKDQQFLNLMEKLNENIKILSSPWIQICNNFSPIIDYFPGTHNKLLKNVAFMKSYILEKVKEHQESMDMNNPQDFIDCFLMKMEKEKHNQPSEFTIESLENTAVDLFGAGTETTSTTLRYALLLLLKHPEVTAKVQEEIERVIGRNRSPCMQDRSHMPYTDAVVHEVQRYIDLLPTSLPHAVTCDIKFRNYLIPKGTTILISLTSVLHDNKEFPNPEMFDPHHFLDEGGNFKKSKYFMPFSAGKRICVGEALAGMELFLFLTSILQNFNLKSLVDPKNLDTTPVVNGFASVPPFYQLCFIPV
# Procedure, shortened: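 10nM CYP2C9 + 100uM Luciferin-H (=KM), 25mM KPO4; cpd 10 min 37C; NADPH regen, 60 min 37C; stop/detect with P450 Glo-Buffer 20 min; luminescence. Norm. to 57uM sulphaphenazole as full inhibition.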
compound,measurement,setting,value
Nc1ccn([C@H]2CC[C@@H](CO)O2)c(=O)n1,outcome,[1],inactive
same,Potency,[2],inactive
same,outcome,[3],inactive
same,outcome,[4],inactive
same,outcome,[5],inactive
same,Potency,[6],inactive
same,outcome,[7],inactive
COc1ccc2c(c1)c(CC(=O)O)c(C)n2C(=O)c1ccc(Cl)cc1,outcome,[1],inactive
same,Potency,[2],inactive
same,outcome,[3],inactive
same,outcome,[4],inactive
same,outcome,[5],inactive
same,Potency,[6],inactive
same,outcome,[7],inactive
same,Potency,[8],inactive
NS(=O)(=O)c1cc2c(cc1Cl)NCNS2(=O)=O,outcome,[1],inactive
same,Potency,[2],inactive
same,outcome,[3],inactive
same,outcome,[4],inactive
same,outcome,[5],inactive
same,Potency,[6],inactive
Cn1c(=O)c2[nH]cnc2n(C)c1=O,outcome,[1],inactive
same,Potency,[2],inactive
same,outcome,[3],inactive
same,outcome,[4],inactive
same,outcome,[5],inactive
same,Potency,[6],inactive
same,outcome,[7],inactive
Nc1c2c(nc3ccccc13)CCCC2,outcome,[1],inactive
same,Potency,[2],inactive
same,outcome,[3],inactive
same,outcome,[4],inactive
same,outcome,[5],inactive
same,Potency,[6],inactive
same,Potency,[9],inactive
same,Potency,[8],5.01 µM (active)
CNCCCC12CCC(c3ccccc31)c1ccccc12,Potency,[6],inactive
CN1CCN(C2=Nc3cc(Cl)ccc3Nc3ccccc32)CC1,Potency,[6],inactive
Cn1cnc2c1c(=O)[nH]c(=O)n2C,Potency,[6],inactive
Cc1cn([C@H]2C=C[C@@H](CO)O2)c(=O)[nH]c1=O,outcome,[1],inactive
same,Potency,[2],inactive
same,outcome,[3],inactive
same,outcome,[4],inactive
same,outcome,[5],inactive
same,Potency,[6],inactive
same,outcome,[7],inactive
O=c1[nH]cc(F)c(=O)[nH]1,outcome,[1],inactive
same,Potency,[2],inactive
same,outcome,[3],inactive
same,outcome,[4],inactive
same,outcome,[5],inactive
same,Potency,[6],inactive
same,Potency,[10],inactive
same,outcome,[7],inactive
same,Potency,[8],inactive
OCCN1CCN(CCCN2c3ccccc3Sc3ccc(C(F)(F)F)cc32)CC1,Potency,[6],inactive
NCCS(=O)(=O)O,outcome,[1],inactive
same,Potency,[2],inactive
same,outcome,[3],inactive
same,outcome,[4],inactive
same,outcome,[5],inactive
same,Potency,[6],inactive
COc1ccc(CCN(C)CCCC(C#N)(c2ccc(OC)c(OC)c2)C(C)C)cc1OC (stereo unspecified),outcome,[1],inactive
same,Potency,[2],inactive
same,outcome,[3],inactive
same,outcome,[4],inactive
same,outcome,[5],inactive
CCOC(=O)C(C)(C)Oc1ccc(Cl)cc1,Potency,[6],inactive
N[C@@H](Cc1c[nH]c2ccc(O)cc12)C(=O)O,outcome,[1],inactive
same,Potency,[2],inactive
same,outcome,[3],inactive
same,outcome,[4],inactive
same,outcome,[5],inactive
same,Potency,[6],inactive
same,Potency,[10],inactive
same,Potency,[9],inactive
same,Potency,[8],inactive
CCCCc1oc2ccccc2c1C(=O)c1cc(I)c(OCCN(CC)CC)c(I)c1,Potency,[6],inactive
CN(C)CCOC(c1ccccc1)c1ccccc1,Potency,[6],inactive
CCC1(c2ccccc2)C(=O)NCNC1=O,outcome,[1],inactive
same,Potency,[2],inactive
same,outcome,[3],inactive
same,outcome,[4],inactive
same,outcome,[5],inactive
same,Potency,[6],inactive
same,Potency,[10],inactive
same,outcome,[7],inactive
same,Potency,[8],inactive
COc1ccc2[nH]cc(CCNC(C)=O)c2c1,outcome,[1],inactive
same,Potency,[2],inactive
same,outcome,[3],inactive
same,outcome,[4],inactive
same,outcome,[5],inactive
same,Potency,[6],inactive
NC12CC3CC(CC(C3)C1)C2,Potency,[6],inactive
CCc1cccc2c3c([nH]c12)C(CC)(CC(=O)O)OCC3 (stereo unspecified),Potency,[6],inactive
CC(C)C(=O)Nc1ccc([N+](=O)[O-])c(C(F)(F)F)c1,outcome,[1],inactive
same,Potency,[2],inactive
same,outcome,[3],inactive
same,outcome,[4],inactive
same,outcome,[5],inactive
same,Potency,[6],inactive
same,Potency,[9],inactive
same,Potency,[8],inactive
O=C(c1ccc(F)cc1)C1CCN(CCn2c(=O)[nH]c3ccccc3c2=O)CC1,Potency,[6],inactive
Nc1nc2c(ncn2COC(CO)CO)c(=O)[nH]1,Potency,[6],inactive
O=c1c(-c2ccc(O)cc2)coc2cc(O)cc(O)c12,outcome,[1],inactive
same,Potency,[2],inactive
same,outcome,[3],inactive
same,outcome,[4],inactive
same,outcome,[5],inactive
same,Potency,[6],inactive
same,Potency,[10],inactive
same,Potency,[9],inactive
same,Potency,[8],inactive
Cc1cn([C@H]2C[C@H](N=[N+]=[N-])[C@@H](CO)O2)c(=O)[nH]c1=O,outcome,[1],inactive
same,Potency,[2],inactive
same,outcome,[3],inactive
same,outcome,[4],inactive
same,outcome,[5],inactive
COc1cc2c(c(OC)c1OC)-c1ccc(OC)c(=O)cc1[C@@H](NC(C)=O)CC2,outcome,[1],inactive
same,Potency,[2],inactive
same,outcome,[3],inactive
same,outcome,[4],inactive
same,outcome,[5],inactive
same,Potency,[6],inactive
